Here are results for nine compounds from PubChem BioAssay (NCI).

The panel holds about 79,000 compounds, 15% with a hit somewhere; the sample as a whole holds those more often. Unmarked numbers belong to inactive results. Calls of active or inactive are those of the source. No stated cut-off is given here; in the data, active means growth inhibition above about 70%; inactive means the rest.

Assay [1] is described as follows: NCI Yeast Anticancer Drug Screen. Data for the rad50 strain (AID 155).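 Further: 0% = growth of vehicle-only cultures of the same strain.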 The settings on record: S. cerevisiae rad50 strain growth inhibition, hits give high values. In a few lines:
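Relative growth inhibition (compound vs vehicle) was measured in yeast with a defined repair-gene alteration.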

A short description of assay [2]: NCI Yeast Anticancer Drug Screen. Data for the mec2-1 strain (AID 157). To be noted: S. cerevisiae mec2-1 strain, hits give high values. The method, boiled down: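 Cells of the genetically defined mec2-1 yeast strain are incubated with test compound. Inhibition of growth is calculated against vehicle-treated controls.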
Assay [3] in a line: NCI Yeast Anticancer Drug Screen. Data for the sgs1 mgt1 strain (AID 161).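 Further: 0% = growth of cultures given vehicle only.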 To be noted: S. cerevisiae sgs1 mgt1 strain, hits give high values. The method, boiled down:
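Test agents were incubated with a DNA-repair-mutant yeast strain. Growth was then read and compared against vehicle-treated controls.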

Assay [4] is described as follows: NCI Yeast Anticancer Drug Screen. Data for the cln2 rad14 strain (AID 165).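 Further: 0% = growth equal to vehicle treated cultures.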 The settings on record: S. cerevisiae cln2 rad14 strain, hits give high values. In a few lines:
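The screen exposed genetically defined yeast (cln2 rad14) to test compounds and scored growth inhibition relative to vehicle-treated controls.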

Assay [5] in a line: NCI Yeast Anticancer Drug Screen. Data for the bub3 strain (AID 167). To be noted: S. cerevisiae bub3 mutant strain, hits give high values. The method, boiled down:
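Screening used yeast with an engineered genetic alteration affecting cell cycle control. Compound-exposed cultures were compared with vehicle cultures, and reduced growth was taken as inhibition.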

The nature of assay [6]: NCI Yeast Anticancer Drug Screen. Data for the mlh1 rad18 strain (AID 175). The settings on record: S. cerevisiae mlh1 rad18 strain growth inhibition, hits give high values. The method, boiled down: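 Compound-treated yeast growth, normalised to vehicle controls. Strain bears defined DNA repair mutations.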
[7] abbreviates: at 5.0 µM (retest, dose inferred, filed as 0.5).
Setting [8] is: at 50.0 µM (retest, dose inferred, filed as 5.0).

With `C=CC1(C)CCC2C(=CCC3C(C)(C(=O)O)CCCC23C)C1` (configuration not stated) (tested in a mixture with another compound), the growth inhibition is -5% in assay [1] (setting [7]); 61% in assay [1] (setting [8]); 65.1% in assay [1] (at 50.0 µM); 0% in assay [2] (setting [7]); 87% (active) in assay [2] (setting [8]); 74.2% (active) in assay [2] (at 50.0 µM). The growth inhibition in assay [3] (setting [7]) was -5%; in assay [3] (setting [8]), 59%; in assay [3] (at 50.0 µM), 32.4%; in assay [4] (setting [7]), -28%; in assay [4] (setting [8]) it was 66%; in assay [4] (at 50.0 µM), 76.8% (active). In addition, the growth inhibition in assay [5] (setting [7]) is -17%; in assay [5] (setting [8]) it was 66%; in assay [5] (at 50.0 µM), 64.2%; in assay [6] (setting [7]) it was 6%; in assay [6] (setting [8]) it was 84% (active); in assay [6] (at 50.0 µM), 72% (active).
`CCC1=CCC2C(=O)c3cc4ccccc4cc3C(=O)C2C1` (configuration not stated): the growth inhibition in assay [1] (setting [7]) was 11%; in assay [1] (setting [8]) it was 26%; in assay [1] (at 50.0 µM), 89.3% (active); in assay [2] (setting [7]) it was 11%; in assay [2] (setting [8]), 64%; in assay [2] (at 50.0 µM), 96.2% (active). Moreover, the growth inhibition was 9% in assay [3] (setting [7]); -4% in assay [3] (setting [8]); 89.6% (active) in assay [3] (at 50.0 µM); 2% in assay [4] (setting [7]); 20% in assay [4] (setting [8]); 37.5% in assay [4] (at 50.0 µM). The growth inhibition is 10% in assay [5] (setting [7]); 61% in assay [5] (setting [8]); 93% (active) in assay [5] (at 50.0 µM); 7% in assay [6] (setting [7]); 46% in assay [6] (setting [8]); 94.8% (active) in assay [6] (at 50.0 µM).
`COc1ccc(C(=O)Nc2ccccc2[N+](=O)[O-])cc1`: the growth inhibition in assay [1] (setting [7]) is -6%; in assay [1] (setting [8]), 7%; in assay [1] (at 50.0 µM), -1.15%; in assay [2] (setting [7]), -16%; in assay [2] (setting [8]), -23%; in assay [2] (at 50.0 µM), 8.3%. In addition, the growth inhibition was -13% in assay [3] (setting [7]); -11% in assay [3] (setting [8]); 10.4% in assay [3] (at 50.0 µM); -14% in assay [4] (setting [7]); 5% in assay [4] (setting [8]); 48.5% in assay [4] (at 50.0 µM). Besides, the growth inhibition was -15% in assay [5] (setting [7]); 13% in assay [5] (setting [8]); 19.2% in assay [5] (at 50.0 µM); -13% in assay [6] (setting [7]); 0% in assay [6] (setting [8]); 16.2% in assay [6] (at 50.0 µM).
Take `COc1cc(C(c2cc3c(cc2OC(C)=O)OCO3)C(C)C(C)=O)cc(OC)c1OC` (configuration not stated): the growth inhibition in assay [1] (setting [7]) was 3%; in assay [1] (setting [8]) it was 84% (active); in assay [1] (at 50.0 µM) it was -8.35%; in assay [2] (setting [7]), 4%; in assay [2] (setting [8]), 66%; in assay [2] (at 50.0 µM), 13.8%. For the same compound, the growth inhibition is 5% in assay [3] (setting [7]); 95% (active) in assay [3] (setting [8]); 0.1% in assay [3] (at 50.0 µM); 7% in assay [4] (setting [7]); 49% in assay [4] (setting [8]); 51.2% in assay [4] (at 50.0 µM). Besides, the growth inhibition is 1% in assay [5] (setting [7]); 40% in assay [5] (setting [8]); -1.75% in assay [5] (at 50.0 µM); 1% in assay [6] (setting [7]); 38% in assay [6] (setting [8]); 29.1% in assay [6] (at 50.0 µM).
As for `CCCCCCCCS(=O)(=O)Nc1ccccc1`, the growth inhibition in assay [1] (setting [7]) was 11%; in assay [1] (setting [8]), 98% (active); in assay [1] (at 50.0 µM), 99.3% (active); in assay [2] (setting [7]) it was 0%; in assay [2] (setting [8]) it was 99% (active); in assay [2] (at 50.0 µM) it was 99.2% (active). For the same compound, the growth inhibition in assay [3] (setting [7]) was 6%; in assay [3] (setting [8]), 99% (active); in assay [3] (at 50.0 µM) it was 99.3% (active); in assay [4] (setting [7]), 4%; in assay [4] (setting [8]), 99% (active); in assay [4] (at 50.0 µM), 99.4% (active). The growth inhibition was 4% in assay [5] (setting [7]); 99% (active) in assay [5] (setting [8]); 99.1% (active) in assay [5] (at 50.0 µM); -5% in assay [6] (setting [7]); 61% in assay [6] (setting [8]); 99.1% (active) in assay [6] (at 50.0 µM).
Regarding `CN(C)CCN(C)N=Nc1c(-c2cccs2)n[nH]c1C(F)(F)F`, the growth inhibition in assay [1] (setting [7]) was 98% (active); in assay [1] (setting [8]), 99% (active); in assay [1] (at 50.0 µM) it was 99.1% (active); in assay [2] (setting [7]), 99% (active); in assay [2] (setting [8]), 100% (active); in assay [2] (at 50.0 µM) it was 99.7% (active). Also, the growth inhibition in assay [3] (setting [7]) was 99% (active); in assay [3] (setting [8]), 100% (active); in assay [3] (at 50.0 µM) it was 99.6% (active); in assay [4] (setting [7]), 99% (active); in assay [4] (setting [8]), 98% (active); in assay [4] (at 50.0 µM) it was 99.3% (active). Moreover, the growth inhibition in assay [5] (setting [7]) was 99% (active); in assay [5] (setting [8]), 99% (active); in assay [5] (at 50.0 µM) it was 99.5% (active); in assay [6] (setting [7]), 99% (active); in assay [6] (setting [8]), 100% (active); in assay [6] (at 50.0 µM) it was 99.5% (active).
Regarding `CCCCCCCCCCCCCCC(=O)OCC[N+](C)(C)C`, the growth inhibition is 33% in assay [1] (setting [7]); 98% (active) in assay [1] (setting [8]); 90.2% (active) in assay [1] (at 50.0 µM); 24% in assay [2] (setting [7]); 98% (active) in assay [2] (setting [8]); 93% (active) in assay [2] (at 50.0 µM). Besides, the growth inhibition in assay [3] (setting [7]) is 45%; in assay [3] (setting [8]), 99% (active); in assay [3] (at 50.0 µM), 92.8% (active); in assay [4] (setting [7]) it was 33%; in assay [4] (setting [8]) it was 98% (active); in assay [4] (at 50.0 µM), 85.3% (active). Also, the growth inhibition in assay [5] (setting [7]) is 44%; in assay [5] (setting [8]), 99% (active); in assay [5] (at 50.0 µM), 91.8% (active); in assay [6] (setting [7]) it was 27%; in assay [6] (setting [8]), 97% (active); in assay [6] (at 50.0 µM) it was 91.2% (active).
Turning to `Fc1ccc(NC(=S)SCc2ccc(Cl)c(Cl)c2)c(F)c1`, the growth inhibition was 13% in assay [1] (setting [7]); 98% (active) in assay [1] (setting [8]); 98.5% (active) in assay [1] (at 50.0 µM); 7% in assay [2] (setting [7]); 99% (active) in assay [2] (setting [8]); 97.3% (active) in assay [2] (at 50.0 µM). The growth inhibition in assay [3] (setting [7]) was 6%; in assay [3] (setting [8]), 98% (active); in assay [3] (at 50.0 µM), 99.2% (active); in assay [4] (setting [7]), -6%; in assay [4] (setting [8]) it was 97% (active); in assay [4] (at 50.0 µM), 98.8% (active). Besides, the growth inhibition in assay [5] (setting [7]) was 11%; in assay [5] (setting [8]), 98% (active); in assay [5] (at 50.0 µM), 99% (active); in assay [6] (setting [7]), 9%; in assay [6] (setting [8]), 95% (active); in assay [6] (at 50.0 µM) it was 99% (active).
For `CCN1C2=NC(=O)N(C)C(=O)C2(Cl)C(C(SC)S(=O)(=O)c2ccc(C)cc2)c2ccccc21` (configuration not stated), the growth inhibition in assay [1] (setting [7]) is 22%; in assay [1] (setting [8]), 22%; in assay [1] (at 50.0 µM), 88.1% (active); in assay [2] (setting [7]) it was 7%; in assay [2] (setting [8]) it was 7%; in assay [2] (at 50.0 µM) it was 86.3% (active). The growth inhibition in assay [3] (setting [7]) was 15%; in assay [3] (setting [8]), 15%; in assay [3] (at 50.0 µM), 81.7% (active); in assay [4] (setting [7]) it was 18%; in assay [4] (setting [8]), 18%; in assay [4] (at 50.0 µM), 90% (active). The growth inhibition in assay [5] (setting [7]) is 1%; in assay [5] (setting [8]) it was 1%; in assay [5] (at 50.0 µM) it was 89.5% (active); in assay [6] (setting [7]), 2%; in assay [6] (setting [8]), 2%; in assay [6] (at 50.0 µM), 84.7% (active).
